High-throughput results (PubChem)
A selection: hits, their analogues and other compounds. The true share with any hit is near 3.1%.
TRb SRC2 PPI: disrupts binding of human TR beta to SRC2; TRbeta-SRC2 peptide binding, fluorescence polarization; receptor liganded with 1 µM T3; 280,000 compounds, 0.065% hits; P10828; Potency, µM (doses to about 106 µM), for the others: at the top dose activity change, negative = inhibition, usual class: inhibitors;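 further: plate controls were bound peptide for no effect and peptide without receptor for full effect; nearly all actives have a fitted effect of over 50% in size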
Target sequence (P10828 whole entry, looked up): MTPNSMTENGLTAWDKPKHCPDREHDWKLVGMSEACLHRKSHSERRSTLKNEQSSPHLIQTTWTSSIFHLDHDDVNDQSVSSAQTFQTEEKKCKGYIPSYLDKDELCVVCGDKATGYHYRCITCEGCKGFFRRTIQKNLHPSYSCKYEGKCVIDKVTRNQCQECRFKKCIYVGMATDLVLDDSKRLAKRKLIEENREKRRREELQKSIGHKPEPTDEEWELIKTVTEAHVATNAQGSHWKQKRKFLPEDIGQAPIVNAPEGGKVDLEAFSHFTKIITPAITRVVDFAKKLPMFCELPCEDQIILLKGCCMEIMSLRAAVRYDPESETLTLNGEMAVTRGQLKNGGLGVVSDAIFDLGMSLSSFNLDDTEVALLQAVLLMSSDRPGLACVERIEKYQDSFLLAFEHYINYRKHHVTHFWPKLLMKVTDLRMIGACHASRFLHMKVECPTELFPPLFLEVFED
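Fluorescence polarization of 20 nM Texas Red SRC2 peptide (20-aa NR interaction domain) bound to 0.6 uM human TRb ligand-binding domain, with 1 uM T3, after 5 hr at ambient temperature; inhibition seen as decreased polarization.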
Tau fibril ThT: tau fibrillization inhibition (ThT binding) | AID 1460 | P10636 | Potency, µM (doses to about 57.4 µM), for inactives: top-dose activity, negative = inhibition, hits mostly inhibitors | 270,000 compounds, 2.1% hits | recombinant tau K18 P301L, heparin-induced fibrillization, ThT fluorescence; further: nearly all actives have a fitted effect of over 55% in size
Target sequence (P10636 561-689 P618L limits assumed): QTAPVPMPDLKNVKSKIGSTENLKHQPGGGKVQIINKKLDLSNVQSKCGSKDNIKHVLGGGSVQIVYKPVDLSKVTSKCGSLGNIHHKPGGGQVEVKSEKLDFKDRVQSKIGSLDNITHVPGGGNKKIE
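ThT emission at 510 nm, taken 1 hr after adding 30 uM dye, quantifies aggregates formed when 20 uM heparin acts on human tau K18 P301L for 6 hr at 37 C.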
Tau fluor cs: counter-screen for tau fibril formation inhibitors; tau K18 P301L (four-repeat tau fragment) Alexa594 fluorescence, heparin fibrillization; Potency, µM (titrated, usually from 57.7 µM), for inactives: at the highest dose activity change, negative = decrease; 280,000 compounds, 0.93% hits; AID 1463; further: nearly all actives have a fitted effect of over 55% in size
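Human K18 P301L tau (15 uM unlabeled plus 0.24 uM Alexa 594-labeled, final) in 100 mM sodium acetate pH 7 was mixed with compound and 20 uM heparin and incubated 6 hr at 37 C.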
Tau fibril FP: inhibitors of human tau fibril formation. 280,000 compounds, 0.39% hits. Potency, µM (series often up to 57.7 µM), for inactives: at the highest dose activity, negative = inhibition, most hits filed as inhibitors. P10636. K18 P301L tau heparin fibrillization, Alexa594 FP, 6 h; further: nearly all actives have a fitted effect of over 55% in size
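FP of Alexa 594-tau after heparin (20 uM) induction. Substrate: human K18 P301L, 15 uM unlabeled, 0.24 uM labeled. Buffer 100 mM sodium acetate pH 7. 6 hr, 37 C.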
TR SRC2 fluor cs: Texas Red fluorescence interference in TRb-SRC2 counter-screen; TRb/SRC2 Texas Red total fluorescence interference; Potency, µM (highest dose often 106 µM), for inactives: at the highest dose fluorescence change, negative = quenching; 280,000 compounds, 0.29% hits; active means well fitted curve in either direction with a large enough effect; inconclusive means small, poorly fitted or top-dose-only effect
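Flags fluorescent or light-absorbing compounds by total fluorescence, S + 2P, at 555 nm excitation and 632 nm emission. Mixture: 20 nM Texas Red SRC2 peptide, 0.6 uM human TRb LBD, 1 uM T3, 5% DMSO; compound exposure 5 h at ambient temperature.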
Active calls of the source: *; ? = inconclusive; · = not tested or not shown; ! = not active in a repeat; [ ] = another dose, or the depositor's remark. Unless noted, the call rests on the fitted dose curve; in most records, active means well fitted curve in the direction sought with a large enough effect; inconclusive means small, poorly fitted or top-dose-only effect, or another doubt; inactive means no such curve, though single readings can be large; an effect the other way counts as inactive or inconclusive. Unless noted, on the % scale 0 is the no-effect control and ±100 the full control effect; potency means the concentration at half of the fitted maximal effect.

SMILES	TRb SRC2 PPI	Tau fibril ThT	Tau fluor cs	Tau fibril FP	TR SRC2 fluor cs
CC1=C(C(=O)Nc2ccc(C)cc2C)C(c2ccccc2F)n2nc(SCC(=O)c3ccc(C)cc3)nc2N1 (configuration not stated)	-18%	?	27%	?	0.032µM*[quencher]
Cc1cccc(OCC(=O)N(Cc2ccc(N(C)C)cc2)Cc2ccco2)c1C	-26%[53 µM]	?	?	10%	0.45µM*[quencher]
CCOC(=O)C1(C)/C(=N/Nc2ccccc2)C(=O)C(=O)N1c1ccccc1 (configuration not stated)	-7%	18µM*	-28%	-7%	-7%
COc1ccc(/C=C2\SC(=O)NC2=S)cc1OC	-3%	8.9µM*	-27%	?	-6%
Cc1ccc(C)c(S(=O)(=O)Nc2cc(SCC(=O)O)c(O)c3ccccc23)c1	?	3.5µM*	?	7.9µM*	-22%
Cc1cccc(NC2=C(C#N)C(=O)NC3(CCCC3)S2)c1	0%	?	0%	?	2%
Cc1ccc(C(=O)NN2C(=O)/C(=C/c3cccn3C)SC2=S)cc1	-1%	5µM*	?	0%	0%
O=[N+]([O-])c1ccc2nc(-c3ccncc3)[nH]c2c1	-3%	-18%	-15%	11%	-2%
COc1cc(NC(=O)Nc2ccc3c(c2)OCO3)cc(OC)c1OC	1%	-5%	-18%	4%	-3%
O=C(CNCc1cccs1)Nc1ccc(N2CCCCCC2)cc1	-1%	?	-23%	7%	-1%
Oc1ccc2ccccc2c1C=Nc1ccc(N2CCOCC2)cc1	-18%	5µM*	?	-9%	-3%
COc1ccc([N+](=O)[O-])cc1NC(=O)c1ccccc1N(C)S(C)(=O)=O	9%	0%	-4%	-7%	-5%
CCc1oc2ccccc2c1C(=O)c1cc(I)c(O)c(I)c1	15%	·	·	·	-15%
Cc1cc(N2CCCCC2)nc2ccc(NC(=O)c3cccc(Cl)c3)cc12	-5%	10µM*	14µM*[quencher]	?	-3%
COc1ccc2ccccc2c1/C=N/NC(=O)c1sc(N)c(C#N)c1C	6%	?	?	8%	2%
O=C(O)c1cccc(Cn2c(Cl)c(/C=N/NC(=O)c3cc4ccccc4cc3O)sc2=O)c1	15%	20µM*	?	?	-6%
Cc1ccc(C(=O)c2sc(Nc3ccc(F)cc3)nc2N)c(C)c1	0%	-14%	16µM*[quencher]	14%	-1%
CS(=O)(=O)C1=NSC2=NC(=O)/C(=C\c3ccc(-c4ccccc4)o3)C(=N)N21	3%	?	-4%	12%	-10%
C(=C\c1ccco1)/C1=NN(c2ccccc2)C(c2ccco2)C1 (configuration not stated)	4%	?	?	-1%	1%
C/C(N)=C(/C#N)C(=O)COC(=O)c1ccc(NC(N)=O)cc1	-4%	2%	-2%	0%	0%
Cc1ccc(CNC(=O)c2ccc3c(=O)n(CC4CCCO4)c(=S)[nH]c3c2)cc1 (configuration not stated)	-21%	-9%	-10%	0%	2%
O=C1CCCCCCC1Sc1ccccc1[N+](=O)[O-] (configuration not stated)	-1%	32µM*	-23%	?	-1%
CCN1CCN(c2cc(C)c3cc(NC(=S)N4CCCC(C)C4)ccc3n2)CC1 (configuration not stated)	0%	?	-29%	6%	0%
O=C(NNc1c2ccccc2nc2ccccc12)c1ccccc1O	4%[53 µM]	2.2µM*	6.3µM*[quencher]	-1%	-14%[53 µM]
COc1ccc(NC(=O)CSc2nc(-c3cc(OC)c(OC)c(OC)c3)[nH]c2-c2ccc(F)cc2)cc1	-4%	?	7.1µM*[quencher]	9%	-1%
SMILES	TRb SRC2 PPI	Tau fibril ThT	Tau fluor cs	Tau fibril FP	TR SRC2 fluor cs
CCCCCCCCCCCC1=C(O)C(=O)C=C(O)C1=O	-8%	10µM*	11µM*[quencher]	20µM*	-4%
Cc1cccc(C(=O)N2CCc3cc(CNC(=O)CCc4ccccc4)ccc32)c1	-6%	-13%	-8%	9%	1%
CCCc1ccc(O)c(N=Cc2cc(Br)cc(OCC)c2O)c1	-3%	14µM*	-23%	-11%	0%
Cc1[nH]c2ccccc2c1N=Nc1cc(C(=O)O)cc(C(=O)O)c1	-12%	?	-8%	0%	-3%
COc1cccc(C(=O)NCCSc2c(-c3ccc(F)cc3)[nH]c3ccccc23)c1OC	9%	-13%	5µM*[quencher]	-8%	-4%
CCOC(=O)C1CCCN(c2c(C(=O)c3ccccc3)cnc3ccc(F)cc23)C1 (configuration not stated)	1%	?	-12%	3%	-14%
COc1ccccc1NC(=O)c1c(NCc2ccc(C)o2)sc2c1CCCCC2	1%	25µM*	?	?	0%
COc1nc(-c2cccc([N+](=O)[O-])c2)nc2ccccc12	-4%	-12%	-22%	-14%	1%
COc1cc2cc(CN(Cc3nnnn3Cc3ccco3)C3CCCCC3)c(=O)[nH]c2cc1OC	-13%	16µM*	?	?	-16%
COC(=O)C1=C(C(=O)OC)[C@@H]2N(C)c3ccccc3[C@@]23C[C@@H](C(=O)OC)N(S(=O)(=O)c2ccc4c(c2)OCCN4C)C3=N1	8%[11.2 µM]	10%[11.5 µM]	-4%[11.6 µM]	-3%[11.6 µM]	0%[11.2 µM]
CCSc1nn(CC(=O)Nc2ccc(C(=O)OC)cc2)c(N)c1S(=O)(=O)c1ccc(C)cc1	-2%	-2%	?	25µM*	-2%
CCOc1ccccc1NC(=O)c1nn(C)c2c1CSc1ccccc1-2	-3%	?	11µM*[quencher]	-5%	-3%
Cc1cccc(C)c1Nc1c(-c2ccc(O)cc2)nc2sccn12	1%	?	?	11%	3%
Nc1cccn2c(-c3ccc(Cl)c(Cl)c3)cnc12	-1%	13µM*	?	-6%	-4%
COc1ccc2nc3sc(C(=O)NCc4cccs4)c(N)c3cc2c1	-2%	16µM*	?	-1%	-16%
Cc1ccc(CN(Cc2ccco2)C(=O)COc2cccc(C)c2C)o1	0%	1%	4%	3%	-1%
COc1ccc(OC)c(Nc2nc(-c3sc(C)nc3C)cs2)c1	-2%	14µM*	?	?	-7%
Cc1ccc(/C=C2\SC(=S)N(CC3CCCO3)C2=O)o1 (configuration not stated)	5%	16µM*	-24%	?	9%
O=C(Nc1ccc(Cl)cc1)Nc1cccc2nsnc12	-2%	?	?	14µM*	2%
COc1cc(/C=C2\C(C)=C(C#N)c3nc(N)c(C#N)c(C)c32)ccc1OCC(=O)O	11%	14µM*	?	?	?
O=C(Oc1ccc(Cl)cc1)c1ccc(N2CCOCC2)c([N+](=O)[O-])c1	2%	?	?	2%	-2%
CCOc1ccc2[nH]c(=O)c(CN(Cc3nnnn3Cc3ccco3)C3CCCCC3)cc2c1	14%	22µM*	-28%	?	?
